# Measurements: PubChem BioAssay (Tox21)
# Where “and” joins values, the source holds several entries; their conditions need not be identical. Equal values may be shown once. Results filed as inconclusive are left out. Calls of active or inactive are those of the source. The call rests on the fitted dose curve; in most records, active means well fitted cell-killing curve with a large enough effect in the repeat runs; inconclusive means weak or mixed curves; inactive means no such curve, though single readings can be large or run the other way.
# Experiment: qHTS assay for identifying genotoxic compounds that show differential cytotoxicity against isogenic chicken DT40 cell lines with known DNA damage response pathways - Rad54/Ku70 mutant cell line (AID 743015); further: nearly all actives have a fitted effect of over 60% in size
# Conditions: DT40 Rad54/Ku70 mutant viability, CellTiter-Glo, 40 h; series mostly up to 66.8 µM; activity change, negative = cytotoxicity: at the top concentration
# Excerpt: National Center for Advancing Translational Sciences [NCATS]
# NIH Chemical Genomics Center [NCGC]
# U.S. Environmental Protection Agency [EPA]
# National Institutes of Environmental Health Sciences [NIEHS]
# National Toxicology Program [NTP]
# U.S. Food and Drug Administration [FDA]
# DNA repair pathways play a critical role in cellular homeostasis by repairing DNA damage induced by endogenous processes and xenobiotics. Isogenic chicken DT40 cell lines deficient in different DNA repair pathways can be used to identify genotoxic compounds and aid in characterizing the nature of the DNA damage induced. Two DNA repair-deficient cell lines with disrupted genes, Rad54/Ku70 or Rev3, were used to screen the Tox21 10K compound library. Possible genotoxicity was based on the presence of a significant increase in cytotoxicity in one or more of the DNA repair-deficient cell lines compared to that observed in the parental DNA repair-proficient cell line. CellTiter Glo viability assay (Promega, Madison, WI) was used to measure cell viability in these cells after compound treatment. This assay includes the data from the Rad54/Ku70 mutant cell line.
# Tox21 Assay Protocol Summary:
# 300 DT40 mutant cells in 5 uL/well were dispensed into white, solid-bottom 1536-well plates using a Multidrop Combi (ThermoFisher Scientific, Waltham, MA) dispenser. After the assay plates were incubated at 37 C/5% CO2 for approximately 0.5 hour, 23 nL of compounds dissolved in DMSO, positive controls or DMSO only was transferred into the assay plate by a pintool work station (Kalypsys, San Diego, CA). The assay plates were incubated at 37 C/5% CO2 for 40 hours. After 5 uL per well of CellTiter-Glo reagent was added into each well of the assay plates, the plates were incubated for 30 min at room temperature and the luminescence intensity of the plates was measured using a ViewLux (PerkinElmer, Shelton, CT) plate reader.
# On the % scale 0 is the no-effect control and ±100 the full control effect; potency means the concentration at half of the fitted maximal effect.
Structure (SMILES),Potency,"activity change, negative = cytotoxicity"
N=C1C=CC(=C(c2ccc(N)cc2)c2ccc(N)cc2)C=C1,7.7 µM (active),–
O=C(Oc1cccc2cccnc12)c1ccccc1,6.68 µM (active),–
O=C1c2c(O)ccc(Nc3ccc(CCO)cc3)c2C(=O)c2c([N+](=O)[O-])ccc(O)c21,27.3 µM (active),–
Cc1ccc(O)c(C(C)(C)C)c1,15.3 µM (active),–
Cc1c(C)c2c(c(C)c1O)CCC(C)(COc1ccc(CC3SC(=O)NC3=O)cc1)O2 (stereo not given),10.6 µM (active) and 24.3 µM (active),–
COc1cccc2c1C(=O)c1c(O)c3c(c(O)c1C2=O)C[C@@](O)(C(=O)CO)C[C@@H]3O[C@H]1C[C@H](N)[C@H](O[C@@H]2CCCCO2)[C@H](C)O1,0.0298 µM (active),–
Oc1c(Cl)cc(Cl)c2cccnc12,4.22 µM (active),–
Cc1nc(-c2ccc3c(c2)CCN(CCC2CCC(NC(=O)/C=C/c4ccc(F)cc4)CC2)CC3)no1 (stereo not given),0.546 µM (active),–
CCOC(=O)O[C@H](C)OC(=O)c1ccc2c(c1)cc(C(=O)NC1CCN(C(C)C)CC1)n2Cc1cc(-c2ccc(Cl)s2)on1,11.4 µM (active),–
CC(C)(C)CC(C)(C)c1ccc(OCCOCC[N+](C)(C)Cc2ccccc2)cc1,1.06 µM (active) and 1.93 µM (active),–
Oc1ccc(C2(c3ccc(O)cc3)CC3CC2C2CCCC32)cc1 (stereo not given),–,-1.82% (inactive)
Oc1cccc(-c2c3nc(c(-c4cccc(O)c4)c4ccc([nH]4)c(-c4cccc(O)c4)c4nc(c(-c5cccc(O)c5)c5ccc2[nH]5)CC4)C=C3)c1,26.6 µM (active),–
O=C(O)c1ccc(Cl)c(Cl)c1,–,-0.337% (inactive)
OCCN1CCN(CC/C=C2/c3ccccc3Sc3ccc(C(F)(F)F)cc32)CC1,11.9 µM (active),–
CC(=O)OCC(C)OC(C)=O (stereo not given),–,-2.77% (inactive)
Fc1ccc([C@@H]2CCNC[C@H]2COc2ccc3c(c2)OCO3)cc1,7.5 µM (active),–
Cc1cc(CCN2CCN(c3nsc4ccccc34)CC2)cc2c1NC(=O)CC2(C)C,4.86 µM (active),–
COCCCC/C(=N\OCCN)c1ccc(C(F)(F)F)cc1,10.6 µM (active),–
Nc1c2ccccc2nc2ccccc12,944 nM (active) and 677 nM (active),–
CSc1ccc(C(=O)c2[nH]c(=O)[nH]c2C)cc1,–,0.507% (inactive)

Structure (SMILES),Potency,"activity change, negative = cytotoxicity"
O=C1C=CC(=O)N1,5.59 µM (active),–
Cn1cc(C(=O)[C@@H]2CCc3nc[nH]c3C2)c2ccccc21,–,-1.91% (inactive)
Cc1cccc2c1cc1ccc3cccc4ccc2c1c34,–,-2.66% [at 95.1 µM] (inactive)
CC(=O)SC[C@@H](Cc1ccccc1)C(=O)NCC(=O)OCc1ccccc1,–,-20.8% [at 30.7 µM] (inactive)
CNCc1cc(F)ccc1Oc1ccc(Cl)c(Cl)c1,13.7 µM (active),–
O=[N+]([O-])c1cc(Cl)c(Cl)c(Cl)c1Cl,–,9.59% (inactive)
CN(C)C(=O)C1(N2CCCCC2)CCN(CC[C@@]2(c3ccc(Cl)c(Cl)c3)CN(C(=O)c3ccccc3)CCO2)CC1,5.71 µM (active),–
CCCCCCCCCCCCCCCCCC[N+](C)(C)Cc1ccccc1,0.871 µM (active),–
Cc1cc(N)c(S(=O)(=O)O)cc1Cl,–,6.38% [at 95.1 µM] (inactive)
CC(C)CCCCCCCCCCCCCCC(=O)O,–,-8.01% (inactive)
Oc1cc2ccccc2c2ccccc12,1.09 µM (active),–
[O-][n+]1ccccc1SSc1cccc[n+]1[O-],0.0841 µM (active),–
CCCCN1C(=O)[C@@H]([C@H](O)C2CCCCC2)NC(=O)C12CCN(Cc1ccc(Oc3ccc(C(=O)O)cc3)cc1)CC2,15.4 µM (active),–
CC(C)(C)NC(=O)[C@@H]1C[C@@H]2CCCC[C@@H]2CN1C[C@@H](O)[C@H](Cc1ccccc1)NC(=O)[C@H](CC(N)=O)NC(=O)c1ccc2ccccc2n1,16.8 µM (active) and 55.2 µM (active),–
Nc1ccc2cc(S(=O)(=O)O)cc(O)c2c1N=Nc1ccccc1C(F)(F)F,–,-14.6% (inactive)
CCCN(CCC)c1c([N+](=O)[O-])cc(C(F)(F)F)c(N)c1[N+](=O)[O-],12.2 µM (active),–
Nc1ccccc1O,5.38 µM (active),–
CN(C)c1ccc(C2(c3ccc(N(C)C)cc3)OC(=O)c3cc(N(C)C)ccc32)cc1,15.3 µM (active),–
CCCN(CCC)C(=O)C(CCC(=O)OCCCN1CCN(CCOC(=O)Cc2c(C)n(C(=O)c3ccc(Cl)cc3)c3ccc(OC)cc23)CC1)NC(=O)c1ccccc1 (stereo not given),23.7 µM (active),–
Cc1onc(-c2c(Cl)cccc2Cl)c1C(=O)N[C@@H]1C(=O)N2[C@@H]1SC(C)(C)[C@@H]2C(=O)O,–,5.69% (inactive)
